We go through 46 sequences from the supplement of paper PMC11417369.

± gives the standard deviation of the averaged measurements. The full ranking holds about 25,000 sequences; the median of “ln(normalized median fluorescence intensity)” is about 7.9, and the highest 2% start at about 11. Only a selection was taken, and the highest values are over-represented in it overall.

The test system of the assay is PfAP2-I AP2 domain 3 (GST-tagged). Put plainly: gcPBM binding intensity (ln(normalized median fluorescence intensity)); higher = stronger DNA binding. In a few lines:
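GST-fused DNA-binding domains of P. falciparum, expressed in E. coli, were applied at about 25 μg on average for 1 h to an Agilent 4 × 180k array of primer-extended double-stranded 36-bp intergenic genomic probes and negative controls. Binding intensity is the highest Masliner-normalised natural-log median intensity across replicate spots of either probe orientation, measured with Alexa488 anti-GST antibody and a 488 nm scan.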
Turning to “TAAACAAATAAATATTGTACATTTTTTCCTTTTAAT [XGTACX_site5594]”, the “gcPBM binding intensity (ln)” value came out at 7.38 ± 0.39.
As to “TCATTTTAATTAAAAGTGCAAAAAATAATATAACTA [GTGCAC_site9968]”, the “gcPBM binding intensity (ln)” value came out at 9.9 ± 0.18.
On to “AGGAGGATGCATATGGCACACATTATGAAACTGTCG [CACACA_site299]”, for which the “gcPBM binding intensity (ln)” value amounted to 9.11 ± 1.
The figure for “TTTCCAATTAGTTTTGCATGTTGAAAAAATGTTGGA [TGCATGCA_site1035]” is 7.71 ± 0.52; for TTTTGTTTTTGTAGAGTGCATAAAGAAGATATGTAT it is 11.1 ± 0.86.
The figure for “TGTATATGGTTTGTGCAAAAATTTATTAATGTGTAA [TGCATGCA_negctrl_site374]” is 8.8 ± 0.35; for ACTTTAACCTGAACGGTGCATAAAATTTTGGCATTA it is 10.9 ± 0.35.
The figure for TCCATATGCAAACTGGTGCACAAGTAGCTTTTATAT is 11.15 ± 0.028.
Take ATATATTTTTATGTAGTGCATTTAAATAATAAATGC: the “gcPBM binding intensity (ln)” value is 10.7 ± 0.55.
The figure for “AATAATAATAAAAATAAACACACATATATATGTATA [CACACA_site8928]” is 7.57 ± 0.28.
Then “ATATATTAAAAGGATTAGGAAAAAATATGATTTATC [TGCATGCA_negctrl_site405]”, with 7.55 ± 0.78; and TTTTGTTATTTTTTAGTGCATATAAAGGTTGTTAAG, with 10.7 ± 0.4; and “CTATTTAAAATATGAACACACATTATTTGTTTTAGA [CACACA_site2713]”, with 7.42 ± 0.43.
For the sequence “AAAGAAATAAGGTGCACACATATACATATATATATA [CACACA_site429]”, the “gcPBM binding intensity (ln)” value came out at 10.3 ± 0.29.
The figure for “GTATTATTTTATGATGCATGTGTATTTCATATATGC [TGCATGCA_site660]” is 7.74 ± 0.49; for “ATTATTTAAATGGATGCACACATGCATTAAATAAAA [CACACA_site5831]” it is 8.99 ± 0.82.
Then “TTATTATTATATGAATGTACTTAAAAATACATTTTG [XGTACX_site2959]”, with 7.43 ± 0.49; and “AGATATAATAAATATACACACATATATATATATATA [CACACA_site962]”, with 9.2 ± 0.76.
“AATATAAGGATATATACACACATAAATACATACATA [CACACA_site7859]”: the “gcPBM binding intensity (ln)” value turned out to be 7.67 ± 0.59.
Regarding CATTTTATTTTCTTTGTGCACAAAAATATTTTTTCT, the “gcPBM binding intensity (ln)” value is 11.13 ± 0.092.
Then “AATTATACGAAATAAAACTTAATAGACAAAAAATTA [CACACA_negctrl_site1384]”, with 7.54 ± 0.63.
The figure for “TTTAATTAAATATGTATATATATTCATGTATGTATA [GTGCAC_negctrl_site14]” is 7.68 ± 0.26; for “GTTTCCTTAATATTCACACACATATATATAATATAT [CACACA_site1856]” it is 8.22 ± 0.54.
“AAGGAAAAAACAAATACACACAAAAACGCATTATAA [CACACA_site3466]”: the “gcPBM binding intensity (ln)” value turned out to be 7.87 ± 0.71.
As for “TATAATGTATGTAGTGCACACCTCTATAATATATTA [CACACA_site8560]”, the “gcPBM binding intensity (ln)” value worked out at 10.9 ± 0.64.
“TTCTGACCAATGCTATAAAATAATACAAAAGAAAAA [GTGCAC_negctrl_site3]”: the “gcPBM binding intensity (ln)” value was found to be 7.83 ± 0.35.
The figure for “TTTTGTTTCTATATAAGATGGAAATATAAACTTGTA [CACACA_negctrl_site82]” is 7.64 ± 0.47.
Then “GTGCAAAATATTTTTACACACAAATTTTTACAACAG [CACACA_site3357]”, with 9.99 ± 0.63; and “TCTTATTTAAAAATAGCACACATTATATATATATAT [CACACA_site8916]”, with 9.44 ± 0.26.
The figure for “GAAAGAAAATATTAAGTGCATATTTTAATGATACAA [GTGCAC_site9712]” is 9.02 ± 0.2; for AGTGTTTTTTATAAAGTGCAATATAAAAACAAAATG it is 11.3 ± 0.75; for “ATTATATATATTTATGCACACAAAATATATTATATA [CACACA_site9244]” it is 9.78 ± 0.3.
Turning to “TACATATTGATATATACACACAAAAAAATAAATTCT [CACACA_site6198]”, the “gcPBM binding intensity (ln)” value turned out to be 7.61 ± 0.54.
Then “TAAAATAAATTGTGCACACATATTTATAAATATGAA [CACACA_site2331]”, with 11.3 ± 0.35.
Then GTCAACTTGTGATAAGTGCATATATATAATAAAATG, with 9.875 ± 0.078; and “ATATATCCAATATATATATATATATATATATATATA [CACACA_negctrl_site160]”, with 9.2 ± 0.67; and “TTTTTTTTTTATTGTACATGCAAAAAATTCCACACA [TGCATGCA_site279]”, with 8.31 ± 0.32.
The figure for “AAAAAAAATTATATTTGTACGCATTAAAAAATCTAA [XGTACX_site1616]” is 7.64 ± 0.26.
“CATTTTTTTTTATAAATACACACGTACGGGTGCATA [CACACA_site1569]”: the “gcPBM binding intensity (ln)” value was determined as 8.54 ± 0.54.
Then “AAGTTATATTTGTGTACACATAATTTTATACTAATA [CACACA_site5553]”, with 8.82 ± 0.33; and “TATTTTTTTTTTATATGTACATAATTTCAAATAAAT [XGTACX_site7747]”, with 7.97 ± 0.41.
Take AGAATTAAAATAAAGGTGCATTTTTTTGTTTCATGT: the “gcPBM binding intensity (ln)” value was 9.94 ± 0.23.
Consider GAAAATAAAATATTAGTGCATTATTTGATCAATAAT, for which the “gcPBM binding intensity (ln)” value is 11.3 ± 0.73.
Then TAATATTTTAATTGTGTGCACATTAATATTATAAAA, with 10.1 ± 0.16; and “CGTTGTAGGGAATGTAGTACAGTTATTATTTTATTA [XGTACX_site2429]”, with 7.88 ± 0.24.
Regarding “TTATATGCATAAAAACGTACAAAAATGTATTCATGT [XGTACX_site2215]”, the “gcPBM binding intensity (ln)” value was 8.06 ± 0.52.
